In PubChem BioAssay (NCATS):
A number with no mark means an inactive call. Calls of active or inactive are those of the source. Calls follow the shape of the dose curve; as a rule, active = well fitted inhibition curve with a large enough effect; inconclusive = small, poorly fitted or top-dose-only effect; inactive = no such curve, though single readings can be large or run the other way.

assay: qHTS assay for measurement of the activity of small molecule inhibitors on Zika virus induced Caspase-3 activity in human astrocytoma cells (AID 1224859); details: SNB-19 ZIKV-induced caspase-3/7, luminescence, 6 h; series mostly up to 45.7 µM; activity change, negative = inhibition: at the top concentration;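 also: plate controls were ZIKV-infected untreated cells for no effect and uninfected cells for full effect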
From the text: National Center for Advancing Translational Sciences [NCATS]
Johns Hopkins University School of Medicine
Increase in the Caspase-3 activity indicates an activation of apoptosis cell death pathway caused by Zika virus infection in certain types of neuronal cells including human neural progenitor cells (hNPCs), astrocytes, and astrocytoma cell line (SNB-19). This cell-based caspase-3 activity assay measures the increased caspase-3 activity in the astrocytoma cell line (SNB-19) after a 6-hour Zika virus infection with a luminescence readout. A decrease in the luminescence signal in this assay by small molecule treatment indicates an inhibitory effect of that small molecule on the Zika virus induced caspase-3 activity that may correlate with its effect on reduction of Zika virus caused cell death.
The medium for SNB-19 cells is composed of RPMI 1640 (ATCC, Cat.# 30-2001), 10% fetal bovine serum (FBS) (GE healthcare Life Sciences, Cat.# SH30071.03), and 1% Pen/Strep (Gibco, Cat.# 15140-122). A Caspase-Glo 3/7 assay kit (catalog number G8092; Promega, Madison, WI) was used to detect caspase-3 activity induced by Zika virus infection in human cells. The reagent mixture was reconstituted as described in the protocol from the manufacturer. Polystyrene tissue culture treated and PDL coated white plates were obtained from Greiner Bio-One (Monroe, NC). Cells were seeded in 384- or 1536-well assay plates and cultured at 37 C with 5% CO2 for 16 to 20 hours. The typical cell seeding density in the 1536-well plate assay is 250 cells/well in 3ul medium for SNB-19 cells in tissue culture treated plates. Compounds were added to cells and incubated for one hour before addition of ZIKV solution to cells (2 FFU/cell). After incubation at 37 C with 5% CO2 for 6 hours, the reagent mixture of Caspase-Glo 3/7 assay kit was added to each well, followed by incubation at room temperature for 30 minutes. The luminescence intensity of the assay plates was measured using a ViewLux plate reader (PerkinElmer). Data were normalized by using the cell-containing wells without ZIKV as a negative control (0% induction of caspase 3/7 activity) and wells containing ZIKV infected cells (Caspase-3 activity induced) as a positive control (100% induction of caspase 3 activity). The percentage inhibitions of the increased Caspase-3 activity by small molecule inhibitors were then calculated.

SMILES | activity change, negative = inhibition | outcome
CCOC(C(=O)OCCN(C)C)(c1ccccc1)c1ccccc1 | 11.4% | 
COc1ccc2[nH]cc(CCN(C(C)C)C(C)C)c2c1 | -4.97% [at 92.8 µM] | 
CC(C(O)c1ccccc1)N(C)C/C=C/c1ccccc1 (stereo not given) | -25.3% | 
CC(Cc1ccccc1)NCCCCl (stereo not given) | -0.302% | 
CN(C)C(=S)SSC(=S)N(C)C | 30.1% | 
CN1C2CCC(C)(C)C1CC(OC(=O)C(O)(c1cccs1)c1cccs1)C2 (stereo not given) | -19.2% | 
COc1cc(C[C@@H](C)N)c(OC)cc1C | 6.16% [at 92.8 µM] | 
COc1ccc2c(C(=O)c3ccc(Cl)cc3)c(C)n(CC(=O)O)c2c1 | -14.4% | 
COc1cc(CC(C)N)c(OC)cc1Br (stereo not given) | 1.65% [at 92.8 µM] | 
O=C(O)Cc1ccccc1 | -3.6% | 
CC(CC(C#N)(c1ccccc1)c1ccccc1)N(C)C (stereo not given) | 10% [at 92.8 µM] | 
CCc1cc(OC)c(C[C@H](C)N)cc1OC | -2.79% [at 92.8 µM] | 
CN1C(=O)CN=C(c2ccccc2)c2cc([N+](=O)[O-])ccc21 | 4.01% | 
COP(=S)(OC)Oc1ccc(Sc2ccc(OP(=S)(OC)OC)cc2)cc1 | -2.21% | 
CN1CCC(N(Cc2ccccc2)c2ccccc2)CC1 | 0.709% | 
COc1ccc(OC)c(CC(C)N)c1 (stereo not given) | 5.35% [at 92.8 µM] | 
COc1cc(CC#N)cc(OC)c1OC | 1.68% | 
CC1Sc2c(C(=O)O)c(=O)c3cc(F)c(N4CCNCC4)cc3n21 (stereo not given) | 1.12% | 
Nc1ccc(Cl)cc1C(=O)c1ccccc1F | 51.1% | 
Cc1c(Cl)c(=O)oc2cc(OP(=O)(OCCCl)OCCCl)ccc12 | -0.751% | 

SMILES | activity change, negative = inhibition | outcome
CN(C)CCc1c[nH]c2ccccc12 | -0.949% [at 178 µM] | 
CCN(Cc1ccc(Cl)nc1)/C(=C/[N+](=O)[O-])NC | -7.42% | 
COc1cc(CC(C)N)cc2c1OCO2 (stereo not given) | -10.7% [at 92.8 µM] | 
CCO[C@H]1O[C@@H]2OC3(C)CC[C@H]4[C@H](C)CC[C@@H]([C@H]1C)[C@@]24OO3 | -2.8% | 
CC(CC(C(N)=O)(c1ccccc1)c1ccccc1)N(C)C (stereo not given) | 4.33% | 
COc1ccc2c3c1O[C@H]1[C@@H](O)C=C[C@H]4[C@@H](C2)N(C)CC[C@@]341 | 2.15% [at 92.8 µM] | 
CNC(=O)Oc1cccc2ccccc12 | 10.1% | 
c1cc2c(c(N3CCNCC3)c1)OCCO2 | -8.79% | 
CCC1(c2ccccc2)CCC(=O)NC1=O (stereo not given) | -8.89% | 
C=CCN1CC[C@]23CCCC[C@H]2[C@H]1Cc1ccc(O)cc13 | 4.04% | 
CN(C)CCc1c[nH]c2cccc(O)c12 | 7.72% [at 92.8 µM] | 
CCC1(c2cccc(O)c2)CCCCN(C)C1 (stereo not given) | -1.28% | 
CC(C)NCC(O)c1ccc(N)c(C#N)c1 (stereo not given) | -3.16% | 
C[C@]12CC[C@H]3[C@@H](CCC4=CC(=O)CC[C@@]43C)[C@@H]1CC[C@@H]2C(=O)O | -3.75% | 
CNC(C)Cc1ccc2c(c1)OCO2 (stereo not given) | 1.1% [at 92.8 µM] | 
Clc1ccc(CSC(Cn2ccnc2)c2ccc(Cl)cc2Cl)cc1 (stereo not given) | -5.1% | 
CNC(C)Cc1ccccc1OC (stereo not given) | 0.255% | 
O=C(O)c1nn(Cc2ccc(Cl)cc2Cl)c2ccccc12 |  | inactive
Sc1ccccc1Cl | 15.5% | 
Cc1cccc(Cc2cnc[nH]2)c1C | -16.7% | 
